# Rows were chosen to be rich in hits. Some 11% of all compounds tested hit in one or more screens of this group.
# NPR1 antag = human Npr1 receptor antagonism | P16066 | HEK293 hNpr1 GloSensor cGMP, ANP-stimulated luminescence | Potency, µM (titrated, usually from 46.3 µM), inactives show at the highest dose activity change, negative = inhibition, usual class: inhibitors | 76,000 compounds, 1.6% hits; calls by dose curve; note: % is set by controls: 0 for no effect and ±100 for the full control effect; nearly all actives have a fitted effect of over 60% in size
# Target sequence (P16066 whole entry, looked up): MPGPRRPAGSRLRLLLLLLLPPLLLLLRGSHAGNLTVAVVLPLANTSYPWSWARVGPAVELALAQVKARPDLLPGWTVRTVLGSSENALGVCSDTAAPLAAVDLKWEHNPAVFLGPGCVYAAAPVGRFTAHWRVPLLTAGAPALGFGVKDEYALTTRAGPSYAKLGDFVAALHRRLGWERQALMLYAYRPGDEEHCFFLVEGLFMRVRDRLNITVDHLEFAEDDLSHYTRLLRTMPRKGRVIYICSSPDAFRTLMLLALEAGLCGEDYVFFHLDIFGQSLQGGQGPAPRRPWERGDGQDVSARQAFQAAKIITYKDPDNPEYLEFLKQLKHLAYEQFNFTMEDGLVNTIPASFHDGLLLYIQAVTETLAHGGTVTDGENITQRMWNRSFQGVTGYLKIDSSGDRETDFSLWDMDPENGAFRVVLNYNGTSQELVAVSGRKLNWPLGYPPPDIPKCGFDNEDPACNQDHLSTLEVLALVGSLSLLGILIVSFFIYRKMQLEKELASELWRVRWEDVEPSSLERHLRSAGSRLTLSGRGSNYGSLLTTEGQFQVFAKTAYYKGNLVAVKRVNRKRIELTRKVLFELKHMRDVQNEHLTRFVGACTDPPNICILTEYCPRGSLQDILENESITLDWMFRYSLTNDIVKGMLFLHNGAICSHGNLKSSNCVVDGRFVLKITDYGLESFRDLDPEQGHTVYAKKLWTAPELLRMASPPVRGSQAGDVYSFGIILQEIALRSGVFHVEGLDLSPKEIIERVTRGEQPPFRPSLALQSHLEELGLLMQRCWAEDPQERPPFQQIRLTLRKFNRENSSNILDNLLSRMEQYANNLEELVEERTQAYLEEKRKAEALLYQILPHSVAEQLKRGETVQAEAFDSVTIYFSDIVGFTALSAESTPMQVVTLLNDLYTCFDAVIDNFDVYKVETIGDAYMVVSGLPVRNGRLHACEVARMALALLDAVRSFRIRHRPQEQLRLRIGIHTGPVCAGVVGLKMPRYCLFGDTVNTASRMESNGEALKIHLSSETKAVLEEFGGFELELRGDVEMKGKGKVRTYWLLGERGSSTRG
#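 HEK293 cells stably expressing human Npr1 and cGMP GloSensor pGS-40F, loaded 2 h with 2% GloSensor reagent, given compound 30 min at room temperature. Luminescence read before and 20 min after 0.1 nM hNppA.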
# 3T3 cytotox = cytotoxic compounds in NIH 3T3 cells; NIH 3T3 viability, CellTiter-Glo ATP luminescence, 48-72 h; Potency, µM (top dose mostly 96.7 µM), for the others: at the top dose activity change, negative = cytotoxicity, hits mostly inhibitors; 94,000 compounds, 4.3% hits; AID 1345082; note: % is set by controls: 0 for no effect and ±100 for the full control effect; nearly all actives have a fitted effect of over 55% in size
#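 Viability of NIH 3T3 cells after 48 or 72 hr compound treatment at 37 °C was assessed by CellTiter-Glo, with luminescence imaged following a 10 min room-temperature step.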
# HEK293 tox = HEK 293 cell cytotoxicity | AID 1345083 | HEK 293 viability, ATP luminescence (CellTiter-Glo), 48-72 h | 94,000 compounds, 6.6% hits | Potency, µM (titrated, usually from 115 µM), without a hit: at the top dose activity change, negative = cytotoxicity, actives largely listed as inhibitors; note: % is set by controls: 0 for no effect and ±100 for the full control effect; nearly all actives have a fitted effect of over 60% in size
#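 Cells seeded first (HEK 293, 250 cells/well), then compound added by pintool. Incubation ran 48 or 72 hr at 37 degree Celsius. CellTiter-Glo was added and luminescence imaged after 10 min at room temperature.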
# FLuc inh-1 = inhibitors of firefly (Photinus pyralis) luciferase; P08659; purified P. pyralis luciferase, luminescence, biochemical; Potency, µM (series often up to 115 µM), hits mostly inhibitors; 76,000 compounds, 2.5% hits; note: % is set by controls: 0 for no effect and ±100 for the full control effect; nearly all actives have a fitted effect of over 65% in size
#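 Inhibitors were tested against purified firefly luciferase in a biochemical, low-substrate format (both substrates at 10uM) and luminescence measured with a CCD imager.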
# FLuc SDR -ATP = binders stabilizing firefly luciferase, without ATP | shares compounds with FLuc inh-1 | Purified FLuc-C-HiBiT, Nano-Glo HiBiT luminescence, no ATP | Potency, µM (titrated, usually from 32.7 µM), for inactives: at the highest dose activation (signal gain), usual class: activators | 1,300 compounds, 7.8% hits | AID 1963318; note: nearly all actives have a fitted effect of over 55% in size
# FLuc SDR ATP = firefly luciferase binding stabilization, ATP added | shares compounds with FLuc inh-1 | purified FLuc-C-HiBiT + ATP, HiBiT complementation luminescence | Potency, µM (doses to about 32.7 µM), inactives show at the highest dose activation (gain of signal), actives largely listed as activators | 1,300 compounds, 8.7% hits | AID 1963319;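 note: signal reports ligand binding via conformational change of the enzyme rather than luciferase catalysis; % of control where 0% means no effect; nearly all actives have a fitted effect of over 55% in size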
# FLuc inh-2 = firefly luciferase enzyme inhibition. shares compounds with FLuc inh-1. purified FLuc-C-HiBiT enzyme, luciferin luminescence. Potency, µM (series often up to 32.7 µM), for the others: top-dose activity change, negative = inhibition, hits mostly inhibitors. 1,300 compounds, 42% hits. AID 1963320; note: % is set by controls: 0 for no effect and ±100 for the full control effect; nearly all actives have a fitted effect of over 70% in size
# The depositor's hits bear a star; i = inactive; ? = inconclusive; . = not tested or not shown; [ ] = dose if it differs, or a comment. Unless noted, calls come from the whole dose curve; as a rule, active = well fitted curve in the direction sought with a large enough effect; inconclusive = small, poorly fitted or top-dose-only effect, or another doubt; inactive = no such curve, though single readings can be large; an effect the other way counts as inactive or inconclusive. Potency is the fitted concentration of half-maximal effect.
SMILES,NPR1 antag,3T3 cytotox,HEK293 tox,FLuc inh-1,FLuc SDR -ATP,FLuc SDR ATP,FLuc inh-2
CCc1ccc(-n2nc(CO)c(C(=O)NC)n2)cc1,.,.,.,.,?,19%,?
COCC(=O)N1CCC(=O)N(CCC#N)C[C@H]2CN(C)c3ccccc3[C@@H]21,.,-31%[46.1 µM],?,.,.,.,.
Cc1ccc(NCc2nc3ccccc3n2CCOc2ccccc2)cc1,.,.,.,.,22%,15%,?
CCOC(=O)C1CCCN(C(=O)c2nc3sccn3c2-c2ccc(C)cc2)C1 (stereo not drawn),.,-5%,-8%,.,.,.,.
COc1ccc(-c2cc(N3CCC(NC(=O)c4cccc(Br)c4)C3)n[nH]2)cc1 (stereo not drawn),-14%,?,?,i,.,.,.
Oc1cccc(-c2cc3c(cn2)NCCN(Cc2ccccc2)C3)c1,3%[70.6 µM],?,?,i,.,.,.
c1ccc(CNc2cc(-c3cc(N4CCCCC4)ncn3)c3cc[nH]c3n2)nc1,-2%,?,?,7.9µM*,24%,12%,9.9µM*
COc1ccc(-c2nc(-c3c(C)noc3C)cc3cc(C(C)C)oc23)cn1,5%[70.6 µM],?,?,i,.,.,.
Cc1nnc2ccc(N3CCC(NC(=O)c4ccccc4)CC3)nn12,.,-17%,-2%,.,.,.,.
CCCC(=O)NC1CN(c2ccnc3ccnn23)C1,.,-14%[138 µM],-1%[172 µM],.,.,.,.
Cc1ccc([S+](=O)([O-])N2CCC(C(=O)N3CCC(N4CCOC4=O)CC3)CC2)cc1,.,2%,i,.,.,.,.
O=C1NCCCCCCN(Cc2ccncc2)[C@@H]2CN(C(=O)Nc3ccc4c(c3)OCCO4)CC[C@H]12,-3%,?,-21%,11µM*,20%,17%,?
Cc1cnc(CC2CCCN(C(=O)CCc3c[nH]c4ccccc34)C2)n1C(C)C (stereo not drawn),-1%,-25%,?,14µM*,13%,14%,4%
COc1ccc(NC(=O)Nc2ccc(C)n(CC(=O)O)c2=O)cc1,-4%,i,12%,4µM*,11µM*,?,9.9µM*
C[C@H](C(=O)NCCN1CCOCC1)C1CC[C@@]2(C)Cc3sc(CSc4ccccc4)nc3[C@@H](C)[C@@H]2[C@H]1O (stereo partly drawn),10µM*,?,40µM*,11µM*,12%,11%,?
COc1ccc(-c2cc(N3CCCC(NC(=O)c4ccc(OC)cc4OC)C3)n[nH]2)cc1 (stereo not drawn),-12%,?,45µM*,13µM*,21%,14%,?
Cc1cnc(C2CC2)n1CCNC(=O)C1CC1,.,-12%,-3%,.,.,.,.
CC(C)(N)C(=O)N1CCCC(N2CCN(c3cccc(Cl)c3)CC2)C1 (stereo not drawn),3%,?,?,i,.,.,.
OCc1cn(CC2CCN(c3ncnc4nc[nH]c34)CC2)nn1,3%,i,-4%,i,9%,8%,-2%
COc1ccc(-c2nc3ccccc3s2)cc1NC(=O)c1ccc(F)cc1,.,.,.,.,14%,9%,-5%
COc1ccc(-c2noc(N3CCc4ccccc43)n2)cc1,?,-10%,0%,1.6µM*,25%,?,3.1µM*
COc1cc(OC)cc(C(=O)Nc2cc(-c3nc4ccccc4s3)ccc2OC)c1,.,.,.,.,13%,8%,-13%
O=C(C1CCCN1C(=O)c1ccccc1F)N1CCC(c2nc3ccncc3[nH]2)C1 (stereo not drawn),.,0%,-3%,.,.,.,.
Cc1noc(C)c1[S+](=O)([O-])NC1CCCN(Cc2ccc(-c3cncnc3)cc2)C1 (stereo not drawn),.,-21%,?,.,.,.,.
COc1ccc(-c2cc(N3CCCC(NC(=O)c4ccc(OC)c(OC)c4)C3)n[nH]2)cc1 (stereo not drawn),-15%,?,?,3.2µM*,?,?,3.9µM*
SMILES,NPR1 antag,3T3 cytotox,HEK293 tox,FLuc inh-1,FLuc SDR -ATP,FLuc SDR ATP,FLuc inh-2
Cc1nc(N2CCC(NC(=O)c3ccccc3F)CC2)cc(C(F)(F)F)n1,-12%,-8%,-2%,i,.,.,.
Cc1ccc(Nc2ccnc(N3CCC(NC(=O)NC4CCCC4)CC3)n2)cc1,.,-10%,-27%,.,.,.,.
O=C(Nc1cnc(-c2ccc(Cl)cc2)nc1)C1CCC1,5.6µM*,-1%,2%,0.28µM*,?,?,1.2µM*
O=C(NCCC1CCCCC1)c1c[nH]c2ncccc12,?,?,71µM*,5.6µM*,?,18%[49.3 µM],18µM*
COc1ccc(Cl)cc1NC(=O)c1cc(-c2ccc[nH]2)n[nH]1,-8%,?,?,?,.,.,.
CCCc1ccc2oc(C(=O)NCCc3nncn3CC)c(C)c2c1,-16%,?,?,3.5µM*,13%,15%,?
Cc1ccc(Cc2nc(C3CC(=O)N(c4ccc(Cl)cc4)C3)no2)cc1 (stereo not drawn),-12%,?,?,i,.,.,.
COc1cccc(-c2cccc(CCOc3cnc4c(ccn4CC(=O)O)c3)c2)c1,3%[70.6 µM],?,?,i,.,.,.
COc1ccc(CN2C(=O)[C@H](OC)[C@@H]2C2=CCN(C(=O)c3ccco3)CC2)cc1,.,-28%,?,.,.,.,.
C[S+](=O)([O-])CCn1ncc2cc(OCc3cccc(-c4cccnc4)c3)ccc21,28µM*,?,79µM*,5µM*,23%[49.3 µM],?,16µM*
COc1ncccc1-c1cc(-c2cccnc2)c2cncn2c1,1%[70.6 µM],?,?,i,.,.,.
O=C(Cc1ccccn1)NC1CCN(c2nc3ncccc3o2)C1 (stereo not drawn),.,-13%[138 µM],-13%[172 µM],.,.,.,.
CCOC(=O)c1ccc(NC(=O)CSc2nnc(CNC(=O)c3ccc(OC)cc3)n2CC)cc1,.,.,.,.,15%,11%,?
COc1c(C)cccc1C(=O)Nc1ccc(-c2nc3ccccc3s2)c(Cl)c1,.,.,.,.,8%,6%,-16%
CN1Cc2ccc(C(=O)NCCOc3ccccc3)cc2OCC1=O,.,.,.,.,19%[49.3 µM],?,?
O=C(NCc1ccncc1)C1CCN(C(=O)c2ncn3c2COC(c2ccc(F)cc2)C3)CC1 (stereo not drawn),1%,i,7%,7.9µM*,13%,?,?
COCCC1(NC(=O)NC2CCCCC2)CCN(S(C)(=O)=O)CC1,.,4%,i,.,.,.,.
COc1cccc(C(=O)N2CCC(C(=O)N3CCC4(CC3)CC(=O)Nc3ccccc3O4)CC2)c1,.,-9%,?,.,.,.,.
COc1ccc(NC(=O)C2CCN(C(=O)c3ncn4c3COC(c3ccccc3)C4)CC2)cc1 (stereo not drawn),1%,i,8%,8.9µM*,11%,?,?
O=C(NCCc1ccccc1)c1ccc2c(c1)nc1n2CCOC1,.,.,.,.,?,?,8.8µM*
